PubChem BioAssay (NCATS)
Inconclusive results are not listed. Entries that show only a call come without a potency. The source made the active and inactive calls. Calls follow the shape of the dose curve; as a rule, active = well fitted curve in the direction sought with a large enough effect; inconclusive = small, poorly fitted or top-dose-only effect, or another doubt; inactive = no such curve, though single readings can be large; an effect the other way counts as inactive or inconclusive.

experiment: Cell Viability - LYMP1-003 - Assay at 24 hr (AID 963); conditions: LYMP1-003 lymphoblastoid cell viability; series mostly up to 92.2 µM
Method in brief: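 Cytotoxicity is scored as a concentration-dependent fall in ATP-linked luciferase signal in human lymphoblastoid LYMP1-003 cells treated 24 hr at 37 C in complete culture medium.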
Potency is read from the fitted curve at half-maximal effect.

Row | Structure (SMILES) | Potency
1 | Oc1ccc2cc(SSc3ccc4cc(O)ccc4c3)ccc2c1 | 50.1 µM (active)
2 | Nc1ccc2cc3ccccc3cc2c1 | inactive
3 | CN(C)c1ccc(C2(c3ccc(N(C)C)cc3)OC(=O)c3cc(N(C)C)ccc32)cc1 | inactive
4 | Cc1cc(Nc2ccc(O)cc2)ccc1N | inactive
5 | CO[C@H]1/C=C/O[C@@]2(C)Oc3c(C)c(O)c4c(O)c(c5c(c4c3C2=O)NC2(CCN(CC(C)C)CC2)N=5)=NC(=O)/C(C)=C\C=C\[C@H](C)[C@H](O)[C@@H](C)[C@@H](O)[C@@H](C)[C@H](OC(C)=O)[C@@H]1C | inactive
6 | Cc1cc(O)c(C(C)(C)C)cc1Sc1cc(C(C)(C)C)c(O)cc1C | 39.8 µM (active)
7 | C=C(C)c1ccccc1 | inactive
8 | O=C1OC2(c3cc(Br)c(O)c(Br)c3Oc3c2cc(Br)c(O)c3Br)c2c(Cl)c(Cl)c(Cl)c(Cl)c21 | inactive
9 | c1cc(OCC2CO2)cc(OCC2CO2)c1 (configuration not stated) | inactive
10 | ClC1=C(Cl)C(Cl)(Cl)C(Cl)=C1Cl | inactive
11 | C=CC(=O)OCCOCCOC(=O)C=C | 31.6 µM (active)
12 | C/C=C1\C(=O)C[C@H]2[C@@H]3CCC4=CC(=O)CC[C@]4(C)[C@H]3CC[C@]12C | inactive
13 | CNc1ccc(O)cc1 | 25.1 µM (active)
14 | CC(=O)Nc1ccc(C(=O)CCl)cc1 | 39.8 µM (active)
15 | CCC(C)Nc1ccc(NC(C)CC)cc1 (configuration not stated) | 12.6 µM (active)
16 | O=C=Nc1ccc(Cc2ccc(N=C=O)cc2)cc1 | inactive
17 | c1ccc2c(c1)ccc1cc3c(ccc4ccccc43)cc12 | inactive
18 | c1ccc2c(c1)-c1cccc3c1c-2cc1ccccc13 | inactive
19 | O=[N+]([O-])c1cc([N+](=O)[O-])c2ccc(S(=O)(=O)O)cc2c1O | inactive
20 | O=Cc1ccc(Cl)c(Cl)c1 | inactive

experiment: Cell Viability - LYMP1-003 - Assay at 40 hr (AID 964); conditions: LYMP1-003 lymphoblastoid viability; series mostly up to 92.2 µM; also: nearly all actives have a fitted effect of over 60% in size
Method in brief: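 Luminescent ATP signal (CellTiter-Glo) served as the viability read-out after 40 hr compound treatment of human lymphoblastoid LYMP1-003 cells at 37 C. Decreases in ATP were fitted with the Hill equation to give AC50.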

Row | Structure (SMILES) | Potency
21 | Oc1ccc2cc(SSc3ccc4cc(O)ccc4c3)ccc2c1 | 50.1 µM (active)
22 | Nc1ccc2cc3ccccc3cc2c1 | inactive
23 | CN(C)c1ccc(C2(c3ccc(N(C)C)cc3)OC(=O)c3cc(N(C)C)ccc32)cc1 | inactive
24 | Cc1cc(O)c(C(C)(C)C)cc1Sc1cc(C(C)(C)C)c(O)cc1C | 39.8 µM (active)
25 | C=C(C)c1ccccc1 | inactive
26 | O=C1OC2(c3cc(Br)c(O)c(Br)c3Oc3c2cc(Br)c(O)c3Br)c2c(Cl)c(Cl)c(Cl)c(Cl)c21 | inactive
27 | c1cc(OCC2CO2)cc(OCC2CO2)c1 (configuration not stated) | inactive
28 | ClC1=C(Cl)C(Cl)(Cl)C(Cl)=C1Cl | inactive
29 | C=CC(=O)OCCOCCOC(=O)C=C | 25.1 µM (active)
30 | CNc1ccc(O)cc1 | 25.1 µM (active)
31 | CC(=O)Nc1ccc(C(=O)CCl)cc1 | 39.8 µM (active)
32 | CCC(C)Nc1ccc(NC(C)CC)cc1 (configuration not stated) | 10 µM (active)
33 | O=C=Nc1ccc(Cc2ccc(N=C=O)cc2)cc1 | inactive
34 | c1ccc2c(c1)ccc1cc3c(ccc4ccccc43)cc12 | inactive
35 | c1ccc2c(c1)-c1cccc3c1c-2cc1ccccc13 | inactive
36 | O=[N+]([O-])c1cc([N+](=O)[O-])c2ccc(S(=O)(=O)O)cc2c1O | inactive
37 | O=Cc1ccc(Cl)c(Cl)c1 | inactive

experiment: Cell Viability - LYMP2-003 (AID 965); conditions: LYMP2-003 lymphoblastoid cell viability; series mostly up to 92.2 µM;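 also: cells exposed to compounds for 24 h before reading; nearly all actives have a fitted effect of over 50% in size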
Method in brief: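 Seed 2500 lymphoblastoid cells/well; incubate 5 hr, 37 C; add compounds; incubate 24 hr, 37 C; add CellTiter-Glo, 30 min RT; read luminescence. AC50 from Hill fit.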

Row | Structure (SMILES) | Potency
38 | Nc1ccc2cc3ccccc3cc2c1 | inactive
39 | CN(C)c1ccc(C2(c3ccc(N(C)C)cc3)OC(=O)c3cc(N(C)C)ccc32)cc1 | inactive
40 | Cc1cc(Nc2ccc(O)cc2)ccc1N | 50.1 µM (active)
41 | CO[C@H]1/C=C/O[C@@]2(C)Oc3c(C)c(O)c4c(O)c(c5c(c4c3C2=O)NC2(CCN(CC(C)C)CC2)N=5)=NC(=O)/C(C)=C\C=C\[C@H](C)[C@H](O)[C@@H](C)[C@@H](O)[C@@H](C)[C@H](OC(C)=O)[C@@H]1C | inactive
42 | Cc1cc(O)c(C(C)(C)C)cc1Sc1cc(C(C)(C)C)c(O)cc1C | 31.6 µM (active)
43 | C=C(C)c1ccccc1 | inactive
44 | Cc1ccc(S(=O)(=O)Oc2ccc(N=Nc3ccc(-c4ccc(N=Nc5c(O)ccc6cc(S(=O)(=O)O)cc(S(=O)(=O)O)c56)c(C)c4)cc3C)cc2)cc1 | inactive
45 | O=C1OC2(c3cc(Br)c(O)c(Br)c3Oc3c2cc(Br)c(O)c3Br)c2c(Cl)c(Cl)c(Cl)c(Cl)c21 | inactive
46 | ClC1=C(Cl)C(Cl)(Cl)C(Cl)=C1Cl | inactive
47 | C=CC(=O)OCCOCCOC(=O)C=C | 12.6 µM (active)
48 | C/C=C1\C(=O)C[C@H]2[C@@H]3CCC4=CC(=O)CC[C@]4(C)[C@H]3CC[C@]12C | inactive
49 | O=C1OC(O)C(C(Cl)Cl)=C1Cl (configuration not stated) | 15.8 µM (active)
50 | CNc1ccc(O)cc1 | 5.01 µM (active)
51 | CC(=O)Nc1ccc(C(=O)CCl)cc1 | 6.31 µM (active)
52 | CCC(C)Nc1ccc(NC(C)CC)cc1 (configuration not stated) | 10 µM (active)
53 | O=C=Nc1ccc(Cc2ccc(N=C=O)cc2)cc1 | inactive
54 | c1ccc2c(c1)ccc1cc3c(ccc4ccccc43)cc12 | inactive
55 | c1ccc2c(c1)-c1cccc3c1c-2cc1ccccc13 | inactive
56 | O=[N+]([O-])c1cc([N+](=O)[O-])c2ccc(S(=O)(=O)O)cc2c1O | inactive
57 | O=Cc1ccc(Cl)c(Cl)c1 | inactive
